Test results taken from PubChem BioAssay (Tox21).
Values joined by “and” are separate entries in the source; they are usually repeats but may differ in a detail not shown here. Identical values can stand only once. Results filed as inconclusive are left out. A call without a number means that no potency is given here. A structure can be active in one record and inactive in another. Active and inactive are the calls of the source. Unless noted, the call rests on the fitted dose curve; in most records, active means well fitted curve in the direction sought with a large enough effect in the repeat runs; inconclusive means weak or mixed curves; inactive means no such curve, though single readings can be large; an effect the other way counts as inactive or inconclusive.

Legend:
[1] = qHTS assay to identify small molecule agonists of the androgen receptor (AR) signaling pathway in the presence of an antagonist - cell viability counter screen (AID 1259379);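 further: MDA-kb2 human breast cancer cells carrying an MMTV luciferase reporter; series mostly up to about 92 µM; nearly all actives have a fitted effect of over 25% in size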
Method in brief: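 Viability counter screen: CellTiter-Fluor fluorescence, measured in the same wells as the luciferase read-out. MDA-kb2 cells, 3,000/well, with nilutamide at 3.0uM final and compounds at 15 concentrations, 16 hr at 37C, 0% CO2.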

[2] = qHTS assay to identify small molecule agonists of the estrogen receptor beta (ER-beta) signaling pathway - cell viability counter screen (AID 1259380); further: nearly all actives have a fitted effect of over 30% in size; further: potency means the concentration at half of the fitted maximal effect
Method in brief: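 Luminescence read-out (CellTiter-Glo, 30 min, room temp) taken in the same wells as the beta-lactamase reporter assay; ER-beta-UAS-bla HEK293T cells exposed to DMSO-dissolved compounds for 16 hr at 37C in 2% charcoal-stripped FBS medium.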

[3] = qHTS assay to identify small molecule antagonists of the estrogen receptor beta (ER-beta) signaling pathway - cell viability counter screen (AID 1259382); further: nearly all actives have a fitted effect of over 55% in size; further: potency means the concentration at half of the fitted maximal effect;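 on activity change, negative = cytotoxicity: HEK293T cells carrying ER-beta-UAS-bla reporter stimulated with estradiol; series mostly up to about 92 µM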
Method in brief: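 Luminescent ATP read-out (CellTiter-Glo, 30 min, RT) taken in the same wells as the bla reporter assay. HEK293T ER-beta-UAS-bla cells in 2% charcoal-stripped FBS were exposed to compounds with 1nM E2 for 16 hr at 37C.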

[4] = target: Estrogen receptor (Homo sapiens) (UniProt P03372); experiment: qHTS assay to identify small molecule agonists of the estrogen receptor alpha (ER-alpha) signaling pathway in the presence of an antagonist (AID 1259383; calls by dose curve; further: top concentration of the series differs between compounds; nearly all actives have a fitted effect of over 15% in size)
Estrogen receptor (Homo sapiens), sequence (P03372 whole entry, looked up): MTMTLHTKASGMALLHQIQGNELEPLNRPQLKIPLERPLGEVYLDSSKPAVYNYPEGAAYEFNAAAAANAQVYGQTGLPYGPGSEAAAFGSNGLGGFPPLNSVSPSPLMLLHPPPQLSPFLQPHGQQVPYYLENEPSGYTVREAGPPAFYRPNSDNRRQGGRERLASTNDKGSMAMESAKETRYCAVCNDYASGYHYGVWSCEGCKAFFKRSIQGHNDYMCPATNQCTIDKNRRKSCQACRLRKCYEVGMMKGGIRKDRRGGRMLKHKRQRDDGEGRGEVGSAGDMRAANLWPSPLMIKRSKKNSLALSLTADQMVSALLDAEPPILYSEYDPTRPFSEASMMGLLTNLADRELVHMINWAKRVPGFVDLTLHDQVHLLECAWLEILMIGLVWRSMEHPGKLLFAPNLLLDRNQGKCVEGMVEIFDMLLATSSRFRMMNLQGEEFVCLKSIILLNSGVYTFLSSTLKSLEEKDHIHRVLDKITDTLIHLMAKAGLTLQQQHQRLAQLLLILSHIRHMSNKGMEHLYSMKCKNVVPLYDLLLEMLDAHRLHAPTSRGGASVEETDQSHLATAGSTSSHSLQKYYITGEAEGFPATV
Method in brief: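 Luciferase luminescence (ONE-Glo, 30min at room temperature) measured in VM7Luc4E2 cells after 22hr compound exposure at 15 concentrations, with 10.0nM ICI-182,780 final present; cells express endogenous ER-alpha and carry four EREs upstream of luciferase.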

[5] = target: Progesterone receptor (Homo sapiens) (UniProt P06401); experiment: qHTS assay to identify small molecule agonists of the progesterone receptor (PR) signaling pathway (AID 1346784; calls by dose curve; further: nearly all actives have a fitted effect of over 30% in size; further: potency means the concentration at half of the fitted maximal effect)
Progesterone receptor (Homo sapiens), sequence (P06401 whole entry, looked up): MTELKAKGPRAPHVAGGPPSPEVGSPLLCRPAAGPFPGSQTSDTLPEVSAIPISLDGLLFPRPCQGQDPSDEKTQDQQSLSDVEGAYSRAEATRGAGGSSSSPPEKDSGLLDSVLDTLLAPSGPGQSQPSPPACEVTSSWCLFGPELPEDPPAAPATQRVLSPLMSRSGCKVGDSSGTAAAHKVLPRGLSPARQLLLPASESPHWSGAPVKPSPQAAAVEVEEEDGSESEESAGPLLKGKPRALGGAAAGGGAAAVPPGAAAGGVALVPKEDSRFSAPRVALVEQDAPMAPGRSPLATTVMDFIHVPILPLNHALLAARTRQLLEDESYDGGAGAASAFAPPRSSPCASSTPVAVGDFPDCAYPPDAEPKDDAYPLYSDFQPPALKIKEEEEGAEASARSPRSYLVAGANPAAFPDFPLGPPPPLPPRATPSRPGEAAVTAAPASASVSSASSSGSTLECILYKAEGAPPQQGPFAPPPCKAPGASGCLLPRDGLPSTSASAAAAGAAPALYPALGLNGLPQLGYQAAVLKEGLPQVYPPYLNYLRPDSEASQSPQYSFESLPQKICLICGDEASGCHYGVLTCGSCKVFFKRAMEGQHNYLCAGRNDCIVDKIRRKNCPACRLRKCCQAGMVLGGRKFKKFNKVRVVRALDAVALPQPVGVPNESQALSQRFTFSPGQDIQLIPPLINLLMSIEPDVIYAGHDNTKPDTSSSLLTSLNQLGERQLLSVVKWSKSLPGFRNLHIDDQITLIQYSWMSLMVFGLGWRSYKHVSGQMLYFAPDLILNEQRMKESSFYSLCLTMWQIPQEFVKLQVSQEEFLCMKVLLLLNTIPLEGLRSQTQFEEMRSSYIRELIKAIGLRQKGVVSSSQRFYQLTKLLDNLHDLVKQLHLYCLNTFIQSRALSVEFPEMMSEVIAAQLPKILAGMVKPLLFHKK
Method in brief: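 Seed PR-UAS-bla HEK 293T cells (2% charcoal-stripped FBS), incubate 6 hr at 37C; add compounds in DMSO, 16 hr at 37C; add LiveBLAzer B/G substrate, 2 hr RT; read fluorescence intensity.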

[6] = target: Progesterone receptor (Homo sapiens) (UniProt P06401); experiment: qHTS assay to identify small molecule antagonists of the progesterone receptor (PR) signaling pathway (AID 1346795; active means well fitted inhibition curve with a large enough effect in the signal ratio in the repeat runs, not every such curve was filed as active; the % refers to the signal ratio; further: potency means the concentration at half of the fitted maximal effect)
Method in brief: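 Screening used a GripTite HEK293T line with PR-responsive UAS-beta-lactamase. Cells were challenged with compound in the presence of 1 nM R5020 final for 16 hr at 37C; B/G FRET substrate, 2 hr room temperature, fluorescence.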

[7] = qHTS assay to identify small molecule agonists or antagonists of the thyroid stimulating hormone receptor (TSHR) signaling pathway - wild type cell line counter screen (AID 1259384; calls by dose curve)
Method in brief: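 Counter screen in untransfected Hek293: compounds (15-point titration, triplicate) plus phosphodiesterase inhibitor Ro20-1724 added after 18 h plating; 30 min RT. Intracellular cAMP via competitive d2/cryptate immunoassay, 1 h incubation.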

[8] = target: Thyrotropin receptor (Homo sapiens) (UniProt P16473); experiment: qHTS assay to identify small molecule antagonists of the thyroid stimulating hormone receptor (TSHR) signaling pathway (AID 1259385; calls by dose curve; further: nearly all actives have a fitted effect of over 20% in size)
Thyrotropin receptor (Homo sapiens), sequence (P16473 whole entry, looked up): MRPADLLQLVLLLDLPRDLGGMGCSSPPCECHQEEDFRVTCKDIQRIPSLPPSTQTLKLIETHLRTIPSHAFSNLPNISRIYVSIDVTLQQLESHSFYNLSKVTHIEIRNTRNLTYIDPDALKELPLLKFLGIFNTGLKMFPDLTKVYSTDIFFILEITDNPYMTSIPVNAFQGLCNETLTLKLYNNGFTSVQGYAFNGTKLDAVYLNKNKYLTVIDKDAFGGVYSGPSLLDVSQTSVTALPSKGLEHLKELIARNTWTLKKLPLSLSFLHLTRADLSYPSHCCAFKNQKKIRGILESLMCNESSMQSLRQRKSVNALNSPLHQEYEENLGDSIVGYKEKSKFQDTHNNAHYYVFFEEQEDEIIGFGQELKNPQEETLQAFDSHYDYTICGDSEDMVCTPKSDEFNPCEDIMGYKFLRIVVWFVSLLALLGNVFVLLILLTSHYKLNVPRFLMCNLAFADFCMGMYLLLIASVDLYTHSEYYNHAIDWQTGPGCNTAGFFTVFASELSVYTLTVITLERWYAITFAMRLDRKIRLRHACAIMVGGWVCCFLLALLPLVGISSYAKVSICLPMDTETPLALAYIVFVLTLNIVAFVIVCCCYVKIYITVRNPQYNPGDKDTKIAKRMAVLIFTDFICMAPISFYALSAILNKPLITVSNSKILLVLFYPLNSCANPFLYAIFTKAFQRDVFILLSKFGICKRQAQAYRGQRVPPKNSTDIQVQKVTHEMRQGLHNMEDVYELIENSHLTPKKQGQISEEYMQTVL
Method in brief: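 Antagonist mode: compound-treated TSHR-expressing HEK293 cells were stimulated with 1.5 ng/mL TSH (final) in presence of Ro20-1724 for 30 min at RT. HTRF cAMP detection after 1 h; each compound tested at 15 concentrations, triplicate.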

[9] = qHTS assay to identify small molecule agonists of the estrogen receptor alpha (ER-alpha) signaling pathway in the presence of an antagonist - cell viability counter screen (AID 1259386);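 further: series mostly up to about 92 µM; cells exposed to compounds for 22 h at 37 °C before the viability read; nearly all actives have a fitted effect of over 30% in size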
Method in brief: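 Read-out: CellTiter-Fluor fluorescence after 1hr reagent incubation, measured in the same wells as the luciferase readout. VM7Luc4E2 cells were exposed to 15 compound concentrations with 10.0nM ICI-182,780 for 22hr at 37C.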

Structure (SMILES) | activity change, negative = cytotoxicity [1] | activity change, negative = cytotoxicity [2] | activity change, negative = cytotoxicity [3] | activation [4] | Potency [5] | activation [5] | activity change, negative = inhibition [6] | Potency [1] | Potency [2] | Potency [3] | Potency [4] | outcome [7] | Potency [8] | Potency [9] | Potency [6]
CCN(CC)CCCC(C)Nc1ccnc2cc(Cl)ccc12 (centres undefined) | -10.8% [at 8.39 µM] (inactive) | -12.8% [at 8.39 µM] (inactive) and -6.59% [at 19 µM] (inactive) | -20.4% [at 8.39 µM] (inactive) and -8.86% [at 19 µM] (inactive) | -0.124% [at 8.39 µM] (inactive) and -1.51% [at 19 µM] (inactive) | 0.119 µM (active) | -0.551% [at 19 µM] (inactive) | 0.105% [at 8.39 µM] (inactive) and 2.39% [at 18.9 µM] (inactive) | – | – | – | – | – | – | – | –
CCOC(=O)NNc1nncc2ccccc12 | – | – | – | – | inactive | – | – | inactive | inactive | inactive | inactive | inactive | inactive | inactive | inactive
CC(=O)c1ccccc1 | – | – | – | – | inactive | – | – | inactive | inactive | inactive | inactive | inactive | inactive | inactive | inactive
Cc1ccc2oc(=O)ccc2c1 | – | – | – | – | inactive | – | – | inactive | inactive | inactive | inactive | inactive | inactive | inactive | inactive
c1ccc2scnc2c1 | – | – | – | – | inactive | – | – | inactive | inactive | inactive | inactive | inactive | inactive | inactive | inactive
c1ccc(OCCOc2ccccc2)cc1 | – | – | – | – | inactive | – | – | inactive | inactive | inactive | inactive | inactive | inactive | inactive | inactive
O=[N+]([O-])c1ccc(/C=C/c2ccc([N+](=O)[O-])cc2S(=O)(=O)O)c(S(=O)(=O)O)c1 | – | – | – | – | inactive | – | – | inactive | inactive | inactive | inactive | – | – | inactive | inactive
CCCCCCOCCO | – | – | – | – | inactive | – | – | inactive | inactive | inactive | inactive | – | – | inactive | inactive
CCCCC(CC)COC(=O)CS (centres undefined) | – | – | – | – | inactive | – | – | inactive | inactive | inactive | – | inactive | inactive | inactive | inactive
O=S(=O)(O)c1ccc2ccccc2c1 | – | – | – | – | inactive | – | – | inactive | inactive | inactive | inactive | inactive | inactive | inactive | inactive
CC1=CCC2CC1C2(C)C (centres undefined) | – | – | – | – | inactive | – | – | inactive | inactive | inactive | inactive | inactive | inactive | inactive | inactive
c1c[nH]cn1 | – | – | – | – | inactive | – | – | inactive | inactive | inactive | inactive | – | – | inactive | inactive
COc1ccc(NC(C)=O)cc1N | – | – | – | – | inactive | – | – | inactive | inactive | inactive | inactive | inactive | inactive | inactive | inactive
COc1ccc(Nc2ccccc2)c(C)c1 | – | – | – | – | inactive | – | – | inactive | inactive | inactive | inactive | inactive | inactive | inactive | inactive
C#C[C@]1(O)CC[C@H]2[C@@H]3CCC4=CC(=O)CC[C@@H]4[C@H]3CC[C@@]21C | – | – | – | – | – | – | – | inactive | 48.6 µM (active) | inactive | – | inactive | inactive | inactive | –
CCCCCCCCCCCCS | – | – | – | – | inactive | – | – | inactive | inactive | inactive | inactive | inactive | inactive | inactive | inactive
CCc1ccc(CCOc2ccc(CC3SC(=O)NC3=O)cc2)nc1 (centres undefined) | – | – | – | – | inactive | – | – | inactive | inactive | inactive | inactive | – | – | inactive | –
C=C(C)C(=O)O[C@H]1C[C@@H]2CC[C@@]1(C)C2(C)C | – | – | – | – | inactive | – | – | inactive | 4.3 µM (active) and inactive | 7.65 µM (active) and inactive | inactive | inactive | inactive | inactive | 2.71 µM (active) and inactive
O=C1CCC(N2C(=O)c3ccccc3C2=O)C(=O)N1 (centres undefined) | – | – | – | – | inactive | – | – | inactive | inactive | inactive | – | inactive | inactive | inactive | inactive
CCCCCCCCCCCCCCO | – | – | – | – | inactive | – | – | inactive | inactive | inactive | inactive | inactive | inactive | inactive | inactive
O=C(O)CCCCCCCCCCC(=O)O | – | – | – | – | inactive | – | – | inactive | inactive | inactive | inactive | inactive | inactive | inactive | inactive
OCCOCCN1CCN(C2=Nc3ccccc3Sc3ccccc32)CC1 | – | – | – | – | inactive | – | – | inactive | 13.3 µM (active) | inactive | – | inactive | inactive | inactive | inactive
CC(=O)Nc1ccccc1 | – | – | – | – | inactive | – | – | inactive | inactive | inactive | inactive | inactive | inactive | inactive | inactive
O=C(OCCOCCOC(=O)c1ccccc1)c1ccccc1 | – | – | – | – | inactive | – | – | inactive | inactive | inactive | inactive | inactive | inactive | inactive | inactive
CC(O)COCC(C)O (centres undefined) | – | – | – | – | inactive | – | – | inactive | inactive | inactive | inactive | inactive | inactive | inactive | inactive
COc1ccc2cc([C@H](C)C(=O)O)ccc2c1 | – | – | – | – | inactive | – | – | inactive | inactive | inactive | – | inactive | inactive | inactive | inactive
CCN(CC)c1ccc(C(=O)c2ccccc2C(=O)O)c(O)c1 | – | – | – | – | inactive | – | – | inactive | – | inactive | inactive | inactive | inactive | inactive | inactive
